Compound activity: PubChem, several laboratories
In the library only some 2% were active in any assay of this set; here they are far more common.
A3G deaminase = APOBEC3G DNA deaminase inhibitors, primary screen, biochemical, fluorescence, single-stranded DNA substrate, uHTS; AID 493012, 2011; 0.28% of 330,000 active; inhibition, % at 20 µM; recombinant A3G, ssDNA deamination FAM/TAMRA fluorescence; DNA dC->dU-editing enzyme APOBEC-3G (Homo sapiens), Q9HC16;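 active = inhibition of at least 40% at 20 µM, with no more than 30% in the related APOBEC3A deaminase screen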;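 also: plate controls were DMSO wells with A3G for no effect and wells lacking A3G enzyme for full effect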
NALP1 yeast inh = NALP1 inflammasome inhibitors in reconstituted yeast, colorimetric, S. cerevisiae, triplicate retest. AID 2071, 2009. inhibition, % at 10 µM. 0.61% of 280,000 active. S. cerevisiae NALP1/ASC/caspase-1 growth, X-gal OD620, 72 h; in the data active = inhibition mostly above about 24%, no sharp cut-off; inactive = mostly below about 32%
A3A deaminase = APOBEC3A ssDNA deaminase inhibitors, primary screen, selectivity assay for APOBEC3G inhibitor project, biochemical, FAM/TAMRA oligo cleavage fluorescence | DNA dC->dU-editing enzyme APOBEC-3A (Homo sapiens), P31941 | recombinant A3A, FAM/TAMRA ssDNA deamination fluorescence | inhibition, % at 20 µM | 0.41% of 330,000 active | AID 493011, 2011;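 active = at least 40% inhibition at 20 µM here, with at most 30% in a related deaminase screen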;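 also: plate controls were A3A with DMSO for no effect and wells lacking A3A enzyme for full effect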
Target sequence (P31941 whole entry, looked up): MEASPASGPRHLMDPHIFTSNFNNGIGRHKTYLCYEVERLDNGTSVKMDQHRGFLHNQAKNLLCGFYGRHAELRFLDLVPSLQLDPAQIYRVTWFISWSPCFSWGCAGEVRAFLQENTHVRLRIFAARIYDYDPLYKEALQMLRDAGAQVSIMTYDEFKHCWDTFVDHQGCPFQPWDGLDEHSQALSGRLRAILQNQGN
CTSL1 counter = Fasciola hepatica cathepsin L1 inhibitors, primary screen, counter-screen for PFM18AAP inhibitor project, biochemical, QFRET, fluorogenic peptide substrate | recombinant F. hepatica cathepsin L1, Z-Leu-Arg-MCA fluorescence | inhibition, % at 5.96 µM | 0.49% of 300,000 active | AID 1906, 2009;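 active = inhibition above the mean of all tested compounds plus 3 SD, set per screening campaign, cut at about 17% in these data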;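 also: 0% = plate median of test compound wells and 100% = 1 µM Z-Phe-Ala-diazomethylketone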
HGIII-sPLA2 inh = human group III sPLA2 inhibitors, primary screen, biochemical, QFRET, BODIPY PC-A2 liposome substrate. inhibition, % at 12.2 µM. 0.56% of 370,000 active. Group 3 secretory phospholipase A2 (Homo sapiens), Q9NZ20. QFRET BODIPY PC-A2 liposome hydrolysis, fluorescence. AID 743126, 2013;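 active = inhibition above mean plus 3 SD of compounds lying within the high and low control bounds, cut at about 19% in these data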;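 also: 0% = median of test compound wells and 100% = no enzyme DMSO wells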
Target sequence (Q9NZ20 whole entry, looked up): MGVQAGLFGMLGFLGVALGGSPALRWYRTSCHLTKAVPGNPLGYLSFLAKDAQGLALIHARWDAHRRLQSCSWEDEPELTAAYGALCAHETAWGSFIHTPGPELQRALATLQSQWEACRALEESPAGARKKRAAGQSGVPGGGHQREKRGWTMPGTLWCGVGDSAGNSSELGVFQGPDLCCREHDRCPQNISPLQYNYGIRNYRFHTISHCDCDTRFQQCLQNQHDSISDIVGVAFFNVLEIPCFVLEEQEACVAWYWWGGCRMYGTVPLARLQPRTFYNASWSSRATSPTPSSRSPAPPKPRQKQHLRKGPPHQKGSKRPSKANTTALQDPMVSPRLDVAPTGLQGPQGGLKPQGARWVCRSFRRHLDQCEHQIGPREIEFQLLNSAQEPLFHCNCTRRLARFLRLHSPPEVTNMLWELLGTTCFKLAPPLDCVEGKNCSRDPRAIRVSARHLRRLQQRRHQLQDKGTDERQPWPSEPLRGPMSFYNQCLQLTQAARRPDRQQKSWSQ
hGIII sPLA2 conf = human group III sPLA2 inhibitors, confirmation, biochemical, QFRET, triplicate; shares compounds with HGIII-sPLA2 inh; recombinant hGIII-sPLA2, BODIPY PC-A2 QFRET fluorescence; inhibition, % at 12.2 µM; 34% of 2,000 active; AID 743280, 2014;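 active = mean inhibition across triplicates above the hit cutoff set in the earlier primary screen, cut at about 19% in these data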;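 also: 0% = enzyme with DMSO and 100% = DMSO wells lacking enzyme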
535nm interf = 535nm fluorescence optical interference, confirmation, artefact control for HGIII-sPLA2 inhibitor project, biochemical, QFRET; 8.5% of 2,000 active; BODIPY FL product fluorescence interference; inhibition, % at 12.2 µM; shares compounds with HGIII-sPLA2 inh;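 active = average inhibition above the solvent-only control mean plus 3 SD, cut at about 6% in these data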;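 also: 0% = DMSO with substrate plus product and 100% = DMSO with substrate alone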
BODIPY interf DR = 535nm fluorescence optical interference, dose response, artefact control for HGIII-sPLA2 inhibitor project, biochemical, QFRET; shares compounds with HGIII-sPLA2 inh; BODIPY FL product fluorescence interference, cell-free; IC50, µM; 240 tested, under 10 active; AID 743455, 2014;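 active = IC50 at or below 10 µM; inactive = IC50 above 10 µM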
Numbers without * were called inactive; . = no result given.

SMILES	A3G deaminase	NALP1 yeast inh	A3A deaminase	CTSL1 counter	HGIII-sPLA2 inh	hGIII sPLA2 conf	535nm interf	others
O=C(O)c1cccc(N/N=C/c2cc(Br)cc(Br)c2O)c1	-6.2	18.5	0.1	3.1	-6.4	.	.
CSc1nc(-c2ccc(Cl)cc2)nc(N)c1C#N	-1.9	.	0.4	-1.2	3.7	.	.
OC(c1ccccc1)(c1ccccc1)C1CCN(CCCNc2ccccc2Br)CC1	.	.	.	.	-15.5	.	.
CC(C)C[C@H](NC1(C(=O)NC2CCCCC2)CCCCC1)C(=O)NCCc1c[nH]c2ccccc12	.	.	.	.	-45.5	.	.
CCCNC(=O)COC(=O)c1cc2c(=O)n3ccccc3nc2s1	-3.8	11.3	3.9	-1.1	19.4*	-4.0	-4.2
COc1cc2c3nnc(-c4ccc(F)cc4)c-3cn(Cc3cccc(C)c3)c2cc1OC	-2.3	26.6	-2.7	3.1	-17.6	.	.
C#CCN(CC=C)Cc1ccc(OC)cc1OC	.	.	.	.	2.8	.	.
CC12C(=O)N(NC(=O)c3ccncc3)C(=O)C1C1C=CC2C1 (centres undefined)	-6.7	10.8	-4.1	4.0	20.9*	-5.1	-5.1
CCN(CC)Cc1c(C(=O)N/N=C/c2ccncc2)nnn1-c1nonc1N	0.3	21.1	-0.6	0.1	-3.7	.	.
Oc1cc(O)cc(C=Cc2ccc(O)c(O)c2)c1	.	.	.	.	-4.2	.	.
CCN1CCCCC(NC(=O)c2ccccc2)C1=O (centres undefined)	.	.	.	.	7.8	.	.
CCOC(=O)c1c(C)[nH]sc1=S	5.5	14.5	-0.5	.	5.4	.	.
FC(F)(F)c1cccc(N2CCN(C3CC4CCC3C4)CC2)c1 (centres undefined)	-3.1	6.7	-2.8	-0.4	20.2*	14.6	-10.7
C=CCN1C(C(=O)OC)CN(Cc2cn(Cc3ccc(Cl)cc3)nn2)CCS1(=O)=O (centres undefined)	.	.	.	.	5.1	.	.
Oc1cccc(NC(=S)Nc2ccc(SC(F)F)cc2)c1	-3.6	11.0	-0.4	-1.5	35.2*	2.4	4.9
Cc1c(NC(=S)N/N=C/c2ccc(Br)cc2)c(=O)n(-c2ccccc2)n1C	-9.1	.	-3.5	4.7	20.4*	20.3*	-9.4
COC(=O)c1cc(-c2cc(F)cc(OC)c2)c(=O)n2c1CCC2	.	.	.	.	-4.2	.	.
COc1ccccc1N1CCN(S(=O)(=O)c2ccc([N+](=O)[O-])cc2)CC1	.	.	.	.	3.8	.	.
CCCCCCC/C=C(\C)[C@@H](O)[C@@H](C)C(=O)N1CCC[C@@H]1C(=O)O	.	.	.	.	-1.4	.	.
CC1CCCC(NC(=O)COC(=O)/C=C/c2ccc([N+](=O)[O-])cc2)C1C (centres undefined)	-3.0	.	-1.9	.	19.4*	-6.5	-10.8
Cc1cc(C)cc(C(=O)OCCN2CCN(C3CN(Cc4cn(Cc5ccccc5F)nn4)S(=O)(=O)C3)CC2)c1 (centres undefined)	.	.	.	.	1.5	.	.
Cc1cnc(NC(=O)CSc2nnc(C)n2N)s1	-2.9	13.7	1.6	-4.2	21.8*	-1.3	-5.2
COc1ccc(-n2c(-c3ccc(Cl)cc3)c[nH]c2=S)cc1	-5.1	-19.0	-3.0	0.2	22.4*	29.0*	2.0
Cc1cc(-c2n[nH]c(=S)n2/N=C/c2ccc(Br)s2)n[nH]1	39.9	18.1	-4.1	3.6	7.1	.	.
c1ccc2[nH]c(CCCc3nc4ccccc4[nH]3)nc2c1	-2.0	3.9	-5.9	-0.9	0.8	.	.
SMILES	A3G deaminase	NALP1 yeast inh	A3A deaminase	CTSL1 counter	HGIII-sPLA2 inh	hGIII sPLA2 conf	535nm interf	others
CN1c2ccc([N+](=O)[O-])cc2N(C)C1(C)c1ccccc1 (centres undefined)	7.9	7.6	-3.9	.	25.4*	43.5*	8.0*
COc1ccc2cc(C3(C)NC(=O)N(CC(=O)Nc4c(C)n(C)n(-c5ccccc5)c4=O)C3=O)ccc2c1 (centres undefined)	-1.7	11.4	-2.3	-6.9	21.0*	-0.8	-21.7
Cc1ccccc1/C=N/n1c(-c2cc(-c3ccccc3)n[nH]2)n[nH]c1=S	9.9	.	-6.9	2.8	26.1*	-69.7	5.8
Cc1ccc(-n2c(-c3ccccc3)c[nH]c2=S)cc1	-4.5	-2.9	-1.0	6.0	19.5*	27.2*	1.5
CC(=O)Oc1ccc(N2C(=O)C3C4C=CC(CO)(O4)C3C2=O)cc1 (centres undefined)	24.3	27.0	6.5	1.1	-4.9	.	.
COc1ccc(CNCC#Cc2cccnc2)c(OC)c1	.	.	.	.	0.6	.	.
Cc1c(NC(=S)N/N=C\c2ccccc2O)c(=O)n(-c2ccccc2)n1C	2.2	27.6	-1.5	0.3	34.0*	10.6	-2.2
CN(CC#Cc1ccccc1)C(N)=NC(=O)/C=C/c1cccc(C(F)(F)F)c1	.	.	.	.	-1.8	.	.
COc1cccc(/C=N/N=C(\N)c2nonc2N)c1O	-3.9	-25.6	-2.3	2.5	19.8*	5.8	-3.3
Cc1cccc(N2CCN(C(=O)CCN3C(=S)NC(C)(C)CC3C)CC2)c1C (centres undefined)	-9.5	-6.3	-2.6	0.6	28.1*	11.6	-14.1
Cc1ccc(C)c(NC(=S)NNC(=O)c2csc(C)c2C)c1	-2.1	-3.0	1.7	-0.5	20.8*	37.7*	0.7	BODIPY interf DR=>122
COc1ccc2c(c1)cc(C(=O)N/N=C/c1c(O)c(C(=O)O)cc3ccccc13)n2C	-1.1	-10.3	-1.4	4.3	19.2*	16.5	2.1
Cc1ccc(-c2n[nH]c(=S)c3ccccc23)cc1	-6.4	-5.5	-2.7	-0.6	10.4	.	.
N#CC(C#N)c1ccnc2ccccc12	.	.	.	.	19.4*	6.6	-2.1
Oc1ccccc1C=NNC(=S)Nc1ccc(F)cc1	.	.	.	.	32.0*	33.2*	12.7*
O=c1cc(N2CCN(c3cccc(C(F)(F)F)c3)CC2)[nH]c(=O)n1-c1ccccc1	.	.	.	.	6.3	.	.
O=C(NNc1ccccc1[N+](=O)[O-])Nc1ccc(Cl)c(Cl)c1	2.1	10.2	2.3	6.5	27.1*	28.4*	9.8*
O=C(Nc1ccc(N2CCOCC2)cc1)C1CCN(S(=O)(=O)c2ccc3c(c2)OCCO3)CC1	-12.5	18.8	-1.2	0.7	5.6	.	.
O=C(Nc1nc2ncccn2c1-c1ccc(F)cc1)C1CC1	.	.	.	.	12.1	.	.
